Records with an inconclusive call do not appear. A call without a number means that no potency is given here. Active and inactive are the calls of the source. Calls come from the whole dose curve; as a rule, active = well fitted inhibition curve with a large enough effect; inconclusive = small, poorly fitted or top-dose-only effect; inactive = flat fitted curve, though single readings scatter.

Calcium and integrin-binding protein 1 (Homo sapiens), sequence (Q99828 whole entry, looked up): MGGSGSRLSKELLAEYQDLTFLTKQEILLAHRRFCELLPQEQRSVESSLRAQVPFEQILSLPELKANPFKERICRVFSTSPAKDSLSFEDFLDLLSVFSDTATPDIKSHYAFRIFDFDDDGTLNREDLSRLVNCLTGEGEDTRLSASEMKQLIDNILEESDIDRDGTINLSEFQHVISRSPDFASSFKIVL

This assay addresses Calcium and integrin-binding protein 1 (Homo sapiens) (UniProt Q99828). The assay can be described thus: Primary qHTS for Identification of Calcium Integrin Binding Protein 1 (CIB1) Competitor (AID 1508620).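 Note: GST tagged CIB1 binding a fluorescein labelled alphaIIb integrin peptide tracer; top concentration of the series differs between compounds.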 The note with it: CIB1-GST / FITC-alphaIIb peptide fluorescence polarization; series mostly up to 114 µM. The procedure, abridged:
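CIB1-GST (1 uM final) and compound incubated 15 min at room temperature before adding FITC-alphaIIb peptide tracer (100 nM final). Competition for binding read by fluorescence polarization (ex 480, em 540) after another 15 min at room temperature.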
`O=C(O)c1ccc(O)c2ncc(N3CCCCC3)cc12`: the Potency entry was “inactive”.
With `O=C1CCc2cc(Cl)c(S(=O)(=O)Nc3ccc(Cl)c(Cl)c3)cc2N1` the entry was “inactive”.
With `Cc1cnc(-c2ccccc2CO)nc1NCC1CCN(c2cccnc2)CC1` the entry was “inactive”; with `Cc1ccc(NC(=O)CN2C(=O)N/C(=C\c3cccn3-c3cccc(-c4nn[nH]n4)c3)C2=O)cc1`, “inactive”; with `Cc1cc(C)n2ncc(C(=O)Nc3ccc(C(C)(C)C)cc3)c2n1`, “inactive”.
`COc1ccc(-c2nnc(NC(=O)Nc3ccc4ccccc4c3)s2)cc1OC`: the Potency result is “inactive”.
In the case of `COc1ccc(O)c(CNc2ccc(S(=O)(=O)Nc3nccs3)cc2)c1`, the Potency result was “inactive”.
To `COc1ccc(CN(Cc2ccccc2)C(=O)c2ccc(OC)cc2O)cc1` belongs “inactive”.
With `Cc1ccc(CNc2ncc(N3CCCCC3)cn2)cc1` the entry was “inactive”.
To `Cc1ccc(NS(=O)(=O)c2ccc3c(c2)CC(=O)N3)cc1C` belongs “inactive”; to `O=[S+]([O-])(c1ccc2c(c1)OCCO2)N1CCN([S+](=O)([O-])c2cc(Cl)ccc2F)CC1`, “inactive”.
Turning to `O=C1CCCC2=C1C(c1c(Cl)cccc1Cl)N=C(Nc1nc3ccccc3o1)N2` (stereo not given), the Potency entry was “inactive”.
With `CC(C)(C)N=Cc1c(-c2ccccc2)no[n+]1[O-]` the entry was “inactive”; with `COc1cc(F)c(S(=O)(=O)N2CCCN(S(=O)(=O)c3cccc(NC(C)=O)c3)CC2)c(F)c1`, “inactive”.
With `CC(C)N1CCc2c(-c3nc4ccccc4s3)csc2C1` the entry was “inactive”.
With `N=c1c2c(ccn1CCCCc1ccccc1)Oc1ccc3ccccc3c1C2c1ccccc1` (stereo not given), the Potency entry is “inactive”.
To `O=C(OCC#CCSc1nnc(-c2cccc3ccccc23)o1)c1ccncc1` belongs “inactive”; to `COc1ccc(C2Nc3ccccc3C(=O)N2Cc2cccc3ccccc23)cc1COc1ccc(NC(C)=O)cc1` (stereo not given), “inactive”; to `Cc1cc(C)nc(NC(=S)N2CCN(c3ncc(Cl)cc3Cl)CC2)c1`, “inactive”.
To `Cc1ccc(OCCn2c(CCNC(=O)c3cccs3)nc3ccccc32)cc1` belongs “inactive”.
With `CCCCC(OC(=O)CNC(=O)c1ccccc1)C(=O)Nc1cc(C(F)(F)F)ccc1Cl` (stereo not given) the entry was “inactive”; with `CC(C)(C)OC(=O)N1CCN(c2ccc(NCc3ccc(-c4ccc(C(C)(C)C)cc4)o3)cc2)CC1`, “inactive”; with `COc1cccc(NCc2ccc(O)c3ncccc23)n1`, “inactive”.
Take `CN(C)S(=O)(=O)c1ccc(-c2nc(NCc3ccc(-c4ccnc(C(F)(F)F)c4)cc3)c3ccccc3n2)cc1`: the Potency result was “inactive”.
With `Cc1cc2c(s1)c1cnn(Cc3c(F)cccc3C(F)(F)F)c(=O)c1n2C` the entry was “inactive”.
With `COc1ccc(CCNC(=O)Cn2nc(-c3ccc(C)cc3)ccc2=O)cc1OC` the entry was “inactive”; with `Cc1cc2c(s1)c1cnn(Cc3cccc(Br)c3)c(=O)c1n2C`, “inactive”; with `Cc1ccc(OCCn2c(CCNC(=O)C3CCNCC3)nc3ccccc32)cc1`, “inactive”.
To `Cc1cc2c(s1)c1cnn(Cc3c(F)ccc(C)c3Cl)c(=O)c1n2C` belongs “inactive”; to `Fc1ccc(CNc2nc(-c3ccccc3C(F)(F)F)nc3ccccc23)cc1`, “inactive”.
`O=C(Nc1ncc(Cc2ccc(C(F)(F)F)cc2)s1)c1ccc(-c2ccccc2)o1`: the Potency result is “inactive”.
`O=C(Cc1ccccc1)Nc1sc2c(c1C(=O)Nc1cccc(Cl)c1)CCCC2`: the Potency entry is “inactive”.
To `Cc1cc(C)nc(Nc2nnc(N3CCN(c4cccc(C(F)(F)F)c4)CC3)s2)c1` belongs “inactive”; to `COc1cccc(C2c3c(ncn(-c4cccnc4)c3=N)Oc3ccc4ccccc4c32)c1` (stereo not given), “inactive”.
With `Brc1ccc(-c2csc(N3CCNCC3)n2)cc1` the entry was “inactive”.
To `O=S(=O)(c1ccc2c(c1)OCCO2)N1CCN(S(=O)(=O)c2cc(F)c(Br)cc2F)CC1` belongs “inactive”.
Turning to `Cc1ccc(CNc2ccc(N3CCN(C(=O)OC(C)(C)C)CC3=O)cc2)cc1`, the Potency entry was “inactive”.
To `CC(Nc1nc(-c2ccccc2C(F)(F)F)nc2ccccc12)c1ccc(-c2ccncc2)cc1` (stereo not given) belongs “inactive”.
For the molecule `COc1ccc(C2Nc3ccccc3C(=O)N2Cc2ccccc2)cc1COc1ccc(Cl)cc1` (stereo not given), the Potency entry was “inactive”.
With `O=C1CCc2cc(S(=O)(=O)Nc3ccc(F)c(Cl)c3)ccc2N1` the entry was “inactive”.

The values above are taken from PubChem BioAssay (NCATS).
